Experimental data taken from ChEMBL document CHEMBL3988442, “University of Dundee, Small-Polar-MMV Screening Library” (2021).
Out of some 48,000 compounds screened, about 13,000 (27%) showed an effect of 50% or more. This is one part of the list.

Each compound was assayed on Wolbachia pipientis (assay: Anti-Wolbachia Cell-Based Screen). Conditions: 5 µM.
Format: functional
Design: scale not given: in the data most compounds retested in dose-response had high values
In the case of `COc1ccccc1S(=O)(=O)NCC(c1cccn1C)N(C)C` (stereo unspecified), the “Percent Effect” value is reported as 1.51%.
`COc1ccc(N(CCC(N)=O)C(=O)CSc2ccc(Cl)cc2)cc1` was tested, and the “Percent Effect” value was -20.11%.
In the case of `CC(=O)N1CCCc2cc(NC(=O)NCCc3cnn(C)c3)ccc21`, the “Percent Effect” value is reported as -10.98%.
For `O=C(O)[C@H]1OCC(=O)N(Cc2cccc(Cl)c2)[C@@H]1c1ccccc1`, the “Percent Effect” value was 97.67%.
In the case of `CC1(C)COCCN1C(=O)CCc1nc(-c2ccncc2)no1`, the “Percent Effect” value is reported as 14.72%.
With `Cc1cc(C)n(CC(C)NC(=O)C(C)(C)c2ccccc2F)n1` (stereo unspecified) the “Percent Effect” value was 6.546%.
`Cc1cc(C)n(-c2nc(C(=O)NCCN3CCC(C)CC3)cs2)n1` was tested, and the “Percent Effect” value was 74.92%.
In the case of `CC(=O)NC1CCN(c2nc(N(C)C)nc3c2CCCC3)CC1`, the “Percent Effect” value is reported as 10.24%.
With `N#Cc1ccc(N2CC3(CCN(c4nccs4)C3)C2)nc1.O=CO.O=CO` the “Percent Effect” value was -6.647%.
`CNc1ncc(CN(C)C2CCN(C(C)C)CC2)cn1` was tested, and the “Percent Effect” value was 131.8%.
For `Cc1ccnc(NCc2cccc(OCCN3CCOCC3)c2)n1`, the “Percent Effect” value was 10.24%.
In the case of `CCCc1cc(N2CCCC2Cn2nc(C)cc2C)n2ncnc2n1` (stereo unspecified), the “Percent Effect” value is reported as -3.923%.
`O=C(c1ccncn1)N1CCO[C@H]2[C@@H](OCc3cccnc3)CC[C@@H]21` was tested, and the “Percent Effect” value was -20.63%.
For `O=C(CCCn1cncn1)N1CCCC1c1noc(C2CC2)n1` (stereo unspecified), the “Percent Effect” value was 94.63%.
In the case of `O=C(CC1CCCO1)NCc1ccccc1Cn1cncn1` (stereo unspecified), the “Percent Effect” value is reported as 0.9316%.
For `O=C(O)C(F)(F)F.O=S(=O)(C1CC1)N1CC[C@H](OCC2CC2)[C@@H]1Cc1cccnc1`, the “Percent Effect” value was -0.6171%.
With `Fc1cccc(N2CCCC3(CN(Cc4cccnc4)CCO3)C2)c1.O=C(O)C(F)(F)F.O=C(O)C(F)(F)F.O=C(O)C(F)(F)F` (stereo unspecified) the “Percent Effect” value was 2.254%.
With `Cn1nc(CN2CCCC2)c2c1CN(C(=O)c1cccnc1)CC2.O=C(O)C(F)(F)F.O=C(O)C(F)(F)F` the “Percent Effect” value was -3.711%.
For `O=C(c1ccoc1)N1CCOCC2(CCN(Cc3cccs3)C2)C1` (stereo unspecified), the “Percent Effect” value was 98.93%.
With `Cn1nnnc1SCCNC(=O)c1cccc2ccnn12` the “Percent Effect” value was 0.6807%.
`Cc1cc(C(=O)N2C[C@@H]3CCCO[C@@H]3[C@H](N3CCOCC3)C2)c(C)[nH]1` was tested, and the “Percent Effect” value was 5.404%.
In the case of `Cc1ncoc1C(=O)N1C[C@@H]2CN(CC3CC3)CCO[C@@H]2C1`, the “Percent Effect” value is reported as -7.815%.
`COCCCN(CCOC)C(=O)Nc1ccc(Br)cc1` was tested, and the “Percent Effect” value was 130.2%.
`CN(C)C(=O)CNS(=O)(=O)c1cc(Br)ccc1F` was tested, and the “Percent Effect” value was 0.0286%.
`Cc1nccn1CCN(C)c1nc(-c2cccnc2)nc2c1CCNC2` was tested, and the “Percent Effect” value was 2.372%.
In the case of `O=S1(=O)COCCN1CCCOc1ccc(F)cc1`, the “Percent Effect” value is reported as 1.2%.
`Cl.Fc1ccc(CN2CCC(c3n[nH]c4ncccc34)CC2)cc1F` was tested, and the “Percent Effect” value was 3.09%.
For `Cc1nnc(NCc2ccc(N3CCC(CO)CC3)cc2)c(C#N)c1C`, the “Percent Effect” value was 12.23%.
With `COc1cccc(-c2noc(-c3ccc(NCCCN)nc3)n2)c1OC` the “Percent Effect” value was -11.46%.
With `COC(C)c1cccc(NCc2cccc(O)c2)c1` (stereo unspecified) the “Percent Effect” value was 1.439%.
In the case of `Cc1nc(NC(=O)C(C)N2CCN(c3ncccn3)CC2)sc1C` (stereo unspecified), the “Percent Effect” value is reported as -4.452%.
For `Brc1cccc(-c2noc(CN3CCOCC3)n2)c1`, the “Percent Effect” value was 107.1%.
For `COC(=O)NCC(=O)NC1CC(C)(C)Cc2oc(C)cc21` (stereo unspecified), the “Percent Effect” value was -2.578%.
With `CC1CN(c2ccc(CNC(=O)NCc3ccoc3)cn2)CCO1` (stereo unspecified) the “Percent Effect” value was 4.131%.
For `Cc1c(NCCCOc2cccc(C#N)c2)cccc1C(N)=O`, the “Percent Effect” value was -5.343%.
`OCCN1CCC(Cc2nccs2)CC1` was tested, and the “Percent Effect” value was 98.4%.
With `COc1cccc(/C=C/CCN2CCCN(C(C)=O)CC2)c1` the “Percent Effect” value was 3.012%.
In the case of `COCC(=O)N1CCC2(CC1)COc1ccccc1S(=O)(=O)N(C)C2`, the “Percent Effect” value is reported as 78.61%.
In the case of `COc1ccnc(N2CCN(Cc3ncc(C(C)(C)C)o3)CC2)n1`, the “Percent Effect” value is reported as 7.68%.
`Cc1ccc(C(=O)N(C)Cc2ccc(Br)s2)c(=O)[nH]1` was tested, and the “Percent Effect” value was 139.4%.
For `FC(F)(F)Oc1ccc(CN2CCCC(n3cncn3)C2)cc1` (stereo unspecified), the “Percent Effect” value was 13.2%.
With `Cc1nc(C(C)(C)NC(=O)Nc2cccc(C#N)c2)no1` the “Percent Effect” value was -15.63%.
For `CCc1nc(N)nc(NCCC(=O)N2CCCC2)c1C`, the “Percent Effect” value was 9.291%.
For `CC(C)c1nnc2n1CCN(C(C)c1nnc(-c3cccs3)o1)C2` (stereo unspecified), the “Percent Effect” value was -12.3%.
`CC(C)Cc1cc(C(=O)NC(C)(C)CN2CCCCCC2)on1` was tested, and the “Percent Effect” value was 2.202%.
For `CCn1c(C2CCCNC2)nn(CCn2cncn2)c1=O` (stereo unspecified), the “Percent Effect” value was 98.85%.
For `CN1C(=O)CCCC12CCCN(Cc1nccs1)C2.O=C(O)C(F)(F)F` (stereo unspecified), the “Percent Effect” value was -2.009%.
In the case of `NC(=O)c1csc(N2CCCC(c3n[nH]c(=O)n3-c3ccccc3)C2)n1` (stereo unspecified), the “Percent Effect” value is reported as -8.892%.
`CC(=O)N1C[C@H]2C3(CCN(S(C)(=O)=O)CC3)CC[C@@]2(C(=O)N(C)C)C1` was tested, and the “Percent Effect” value was -15.61%.
For `CN(Cc1cnn(C)c1)C(=O)NC1CCS(=O)(=O)C1` (stereo unspecified), the “Percent Effect” value was -13.78%.
`O=C(C1CCC1)N1CCC2(COCc3cnc(-c4cccnc4)nc32)C1` (stereo unspecified) was tested, and the “Percent Effect” value was -1.349%.
In the case of `C=C(C)COc1cccc(CNCCc2nc(N)cc(O)n2)c1`, the “Percent Effect” value is reported as 6.733%.
In the case of `CCOc1cc(F)ccc1NC(=O)N(C(C)CS(C)(=O)=O)C1CC1` (stereo unspecified), the “Percent Effect” value is reported as -6.232%.
In the case of `Cc1cc(C)n(C2CCCN(C(=O)c3cnc4onc(C)c4c3)C2)n1` (stereo unspecified), the “Percent Effect” value is reported as 3.729%.
With `CNc1nc(C(=O)N2CCCN(c3ccnc(C)c3)CC2)cs1` the “Percent Effect” value was 103.6%.
In the case of `NC(=O)N1CC[C@H](O)[C@@H]1Cc1ccccc1`, the “Percent Effect” value is reported as 106.8%.
For `CCN(C)S(=O)(=O)N[C@H]1CN(c2ccc(F)cn2)C[C@@H]1C(C)C`, the “Percent Effect” value was 1.28%.
With `Cc1nc2ncccn2c1C(=O)N1CCc2[nH]cnc2C1` the “Percent Effect” value was 16.62%.
In the case of `Cc1ccc(C(=O)NCCNCC2CNc3ccnn3C2)cc1F` (stereo unspecified), the “Percent Effect” value is reported as -3.46%.
In the case of `Cc1nc(-c2cccc(N3CCC(NC4CCSC4)CC3)c2)cs1` (stereo unspecified), the “Percent Effect” value is reported as -11.84%.
In the case of `CC(C)(O)CCc1cccc(C(=O)N2CCC3(CCOCC3)CC2)c1`, the “Percent Effect” value is reported as -3.198%.
In the case of `CC(Cn1cncn1)NC(=O)NCC(C)(C)Cc1ccccc1` (stereo unspecified), the “Percent Effect” value is reported as -14.88%.
With `COc1ccc(F)c(CN2CCCC(O)(CNCc3ccoc3)C2=O)c1` (stereo unspecified) the “Percent Effect” value was 4.177%.
`CC(C)C1CN(Cc2c[nH]cn2)CCCN1CC1CC1` (stereo unspecified) was tested, and the “Percent Effect” value was 17.94%.
With `O=C(Nc1cnn(CCN2CCOCC2)c1)c1cc(F)ccc1F` the “Percent Effect” value was -10.74%.
With `Cc1ccc(C(=O)NCCC2CN(C3CCCC3)CCO2)c(C)c1` (stereo unspecified) the “Percent Effect” value was 105.7%.
`C[S+]([O-])CCNCc1ccc(OCc2cscn2)cc1` (stereo unspecified) was tested, and the “Percent Effect” value was 1.801%.
In the case of `Cc1cccc(C2CCCN(C(=O)c3ccncc3)C2)n1` (stereo unspecified), the “Percent Effect” value is reported as 137.8%.
`CCOC(=O)CSc1ccc(-c2nc(CC)no2)cn1` was tested, and the “Percent Effect” value was -9.081%.
With `Cc1ccc(C(=O)NC2CCCN(S(C)(=O)=O)C2)c(=O)[nH]1` (stereo unspecified) the “Percent Effect” value was 107.3%.
In the case of `Cc1cc(CN2C[C@@H](N3CCN(C)CC3)[C@H]3OCCC[C@H]32)oc1C.O=C(O)C(F)(F)F.O=C(O)C(F)(F)F.O=C(O)C(F)(F)F`, the “Percent Effect” value is reported as 8.988%.
`COCC(=O)N1CCN(C)C(=O)C(Cc2ccccc2-c2cccs2)C1` (stereo unspecified) was tested, and the “Percent Effect” value was 162.7%.
With `O=C(CCn1cncn1)NC1(c2cccc(Br)c2)CCC1` the “Percent Effect” value was 14.53%.
`COCC(=O)N1CCN(Cc2nnc(C(C)(C)C)o2)CC1` was tested, and the “Percent Effect” value was -20.23%.
With `COc1cc(C)nc(N2CCN(C(=O)CCc3nccs3)CC2)n1` the “Percent Effect” value was -2.127%.
With `Cn1nc(COc2cncnc2)c2c1CCN(Cc1ccccn1)C2.O=C(O)C(F)(F)F` the “Percent Effect” value was 8.456%.
`CC(O)(CNC(=O)c1cccnc1-n1cccn1)c1cccs1` (stereo unspecified) was tested, and the “Percent Effect” value was 100.2%.
With `CCc1n[nH]c(C2CN(C(=O)c3cc(C4CC4)on3)CCO2)n1` (stereo unspecified) the “Percent Effect” value was 117.8%.
With `Cc1ccsc1CN(CCN(C)C)C(=O)c1cc2ccccc2[nH]1` the “Percent Effect” value was -9.122%.
In the case of `Cl.O=C(Nc1cccc(C(=O)OCC2CCCN2)c1)c1ccoc1` (stereo unspecified), the “Percent Effect” value is reported as -16.18%.
For `CC(C)c1nnc2n1CC(CNCc1ccncc1)CC2` (stereo unspecified), the “Percent Effect” value was -13.6%.
For `CCN(CC)Cc1ccc(C(=O)NC2CCc3cc(F)ccc32)o1` (stereo unspecified), the “Percent Effect” value was 6.12%.
In the case of `CCc1n[nH]c(C2CN(Cc3nc(C4CC4)no3)CCO2)n1` (stereo unspecified), the “Percent Effect” value is reported as 14.51%.
For `COc1cccc(CN2CCC3(CC2)CCN(C(=O)[C@@H]2CCCO2)C3)c1.O=C(O)C(F)(F)F`, the “Percent Effect” value was 105.3%.
With `C1CC(N2Cc3nnn(CC4CC4)c3C(COCC3CC3)C2)C1.O=C(O)C(F)(F)F` (stereo unspecified) the “Percent Effect” value was 96.7%.
In the case of `CNC(=O)COC(=O)c1ccoc1CN1c2ccccc2CC1C` (stereo unspecified), the “Percent Effect” value is reported as -15.23%.
In the case of `Fc1ccc(OCCCN2CC(n3cccn3)C2)cc1`, the “Percent Effect” value is reported as 3.105%.
In the case of `COc1ccc(OC)c(CN(C)c2nc3c(cnn3C)c(=O)[nH]2)c1`, the “Percent Effect” value is reported as -18.11%.
For `O=C(O)C(F)(F)F.c1cncc(C2CC3(CCN(c4cnccn4)CC3)c3ccccc32)c1` (stereo unspecified), the “Percent Effect” value was 23.08%.
`Cc1cnc(C(=O)N2CCNCC2C(=O)NCc2ccncc2)cn1` (stereo unspecified) was tested, and the “Percent Effect” value was -22.4%.
For `Cn1cc(CNCCn2cccn2)c(-c2cccnc2)n1`, the “Percent Effect” value was 3.416%.
With `Cc1ncoc1C(=O)N1CCCC(C(=O)c2cccc(OC(C)C)c2)C1` (stereo unspecified) the “Percent Effect” value was -0.1018%.
For `Cc1nn(CC(=O)N2CCN(Cc3cnn(C)c3C)CC2)cc1Br`, the “Percent Effect” value was 123%.
In the case of `OCCC1CN(c2ncnc3[nH]cnc23)CCN1Cc1ccccc1F` (stereo unspecified), the “Percent Effect” value is reported as -3.014%.
With `CC(CCS(C)(=O)=O)NC(=O)NCc1ccc2c(c1)CCC2` (stereo unspecified) the “Percent Effect” value was 5.194%.
In the case of `CN1CCOC(C(=O)Nc2ccc3c(c2)nc(C(C)(C)C)n3C)C1` (stereo unspecified), the “Percent Effect” value is reported as 1.099%.
`CN1CC(C(=O)NC(C)(C)CNC(=O)OC(C)(C)C)CC1=O` (stereo unspecified) was tested, and the “Percent Effect” value was -3.275%.
`CN1CC2(CCN(Cc3ncc[nH]3)CC2)CC1=O` was tested, and the “Percent Effect” value was -5.481%.
With `FC(F)(F)CCN(Cc1ccon1)C1CCCC1` the “Percent Effect” value was 5.052%.
With `Cc1nc(COc2nc(C(C)C)no2)cs1` the “Percent Effect” value was 5.061%.
`C[C@@H]1CN(C(=O)c2ccc(C#N)nc2)CC[C@@]1(O)C1CCOCC1` was tested, and the “Percent Effect” value was -17.54%.
